Whole data set: some 25,000 sequences, median “ln(normalized median fluorescence intensity)” near 9.3, cut for the highest 2% near 10. Shown is part of a subset that was picked to be rich in the highest values.
The sequences below were run on PF3D7_0420300 AP2 domain 1 (GST-tagged) (assay: gcPBM binding intensity (ln(normalized median fluorescence intensity)); higher = stronger DNA binding).
Procedure, shortened: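 Binding intensity is defined as the maximum Masliner-normalised natural-log median intensity across replicate spots for either probe orientation. It was measured on an Agilent 4 × 180k array of primer-extended double-stranded 36-bp intergenic genomic probes and negative controls, to which GST-tagged P. falciparum DNA-binding domains made in E. coli were applied for 1 h in 1× PBS with 1% milk, 0.2 mg/ml BSA, 0.5% salmon testes DNA and 0.03% Triton X-100. Detection was by Alexa488 anti-GST antibody and scanning at 488 nm.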

| Sequence | gcPBM binding intensity (ln) |
| --- | --- |
| TTATTAATTATATATAGTACACATTTCACAGATGGG [XGTACX_site2349] | 9.2 |
| ACAAATAAAAATATTACACACACTATTATATTGATA [CACACA_site1494] | 9.86 |
| CAGTAGTATATACTATGTACATATTTATATTATATT [XGTACX_site4964] | 9.22 |
| CGAACAAACAAATAAACACACAAAAAAAAATATATA [CACACA_site1825] | 9.61 |
| AAAAAAAAAAAACACACACACACACCCAAATATATA [CACACA_site150] | 10.1 |
| ACATTTATATATAATTGTACCCTACATTCTCTTTTT [XGTACX_site189] | 9.5 |
| CAATCAAATGGACACACACACACCTAAACATAAAAG [CACACA_site5524] | 10.2 |
| AAAGTTTTAAGAAAATGTACATAAGTATACATATAT [XGTACX_site1293] | 9.18 |
| AAAAATATAAACTGCACACACAAAAAAAAAAGAGAA [CACACA_site1367] | 10.1 |
| CAATCAAAGAAACACACACACACCTAAACATAAAAG [CACACA_site2756] | 10.2 |
| ACAAATGGAACTCCTACAAAAAATTTCCATAATATT [XGTACX_negctrl_site132] | 9.16 |
| CTATTTCATGGACACACACACACAAACAAACATATA [CACACA_site4696] | 10.2 |
| AAAATACATAAACACACACACACACCGATATATATA [CACACA_site9186] | 10.3 |
| ATTAATATATTATCATGTACACAAAAATAATTTTAT [XGTACX_site7257] | 9.13 |
| AAAAAAAAAAAAAAAAAAAAACACCCAAAAAAATAT [XGTACX_negctrl_site210] | 9.62 |
| AAAGGAGGGAATTTTTCTAGGTGTGGAGTGCTACTC [XGTACX_negctrl_site63] | 9.44 |
| CACACGCACGAACACACACACATATAAATATAAATA [CACACA_site6299] | 9.92 |
| TAAAAAATATAAACTGCACACACAAAAAAAAAAGAG [CACACA_site8379] | 10.2 |
| TTTATCCTTCTTTTGAGTACTCAAAGAGACCTATAA [XGTACX_site8050] | 8.83 |
| TTTTTTTTTTTTTGTAGTACATTATGTATATTTTTA [XGTACX_site7810] | 9.23 |
| GCATACATCAAGCACACACACACACGCACACGCACA [CACACA_site6311] | 10.3 |
| TATAAATAAATAAACACACACAAATAAAATAAAAAA [CACACA_site7623] | 10.1 |
| ACATCAAGCGGACACACACACACACCGACAGACACA [CACACA_site4361] | 10.2 |

| Sequence | gcPBM binding intensity (ln) |
| --- | --- |
| TATACTCAGAAACACACACACACACCCAAAAAAAAA [CACACA_site4434] | 9.97 |
| TAAAAGAAAGCACATACACACACAAAAAAAAAAAAG [CACACA_site8159] | 10.2 |
| AGAAATATCTAATTGTGTACTCAAGAAAAAGTTACG [XGTACX_site372] | 9.29 |
| ATAATTTATATTCAGAAACACACGAAAAAAAAAAAT [CACACA_site1296] | 9.64 |
| TTAAACTTGAAACACACACACACACCCATATAAAAA [CACACA_site758] | 10.1 |
| ATATGTAGAATAAAAAAAAAAAAAAAAAAAAAAAAT [CACACA_negctrl_site621] | 9.39 |
| AATATATATAAATATTGTACAAAAATATATATATAT [XGTACX_site2910] | 9.26 |
| TATATAAAGAAACACACACACACCTTATAATTATTA [CACACA_site4062] | 10 |
| AAAAAAAAAAAATATACACACACACCGACACATAAA [CACACA_site9270] | 10.1 |
| TATATTGCCCTTCACACACACACATATATATATATA [CACACA_site2492] | 10.3 |
| CACATATATACACATACACACACACCCATACACCCA [CACACA_site8505] | 10.2 |
| TAGATACATACACGCACACACATATATAAATAAATA [CACACA_site6157] | 9.85 |
| CTTTTTAATGAATACACACACACACCGATATATATA [CACACA_site5296] | 10.1 |
| TAAAAGTTGAAGCACACACACAAAAGAAATACAATA [CACACA_site6649] | 10.1 |
| AAGTACATACATAAAACACACACATATATATATATA [CACACA_site8541] | 9.59 |
| TAGTGATATAATTATGTGCACTTAATACAGGTCGAT | 9.42 |
| TATTTTTTATGATTAACACACACACTAATAAAAAAA [CACACA_site9370] | 9.77 |
| AATATTAAAATATAAACACACAAAATTCAATTATAT [CACACA_site5971] | 9.61 |
| TATATACACAGACACACACACACATACACGCACATA [CACACA_site6909] | 10.3 |
| AACAGACAGAAACACACACACATATATATATATATA [CACACA_site3394] | 9.81 |
| CATATATACACATACACACACACACGGACACGCACA [CACACA_site6910] | 10.2 |
| TATACACATAGACACACACACAAAAAAAAAAAAAAA [CACACA_site6338] | 9.73 |
| AATTAAAAAAAATACACACACACATACACATATATA [CACACA_site3298] | 10.2 |

| Sequence | gcPBM binding intensity (ln) |
| --- | --- |
| AACTTGTATATATACACACACACACTGTCTTTTTTT [CACACA_site1963] | 10.2 |
| CTGAATGTATATATTTGTACATATATATATATATAT [XGTACX_site5557] | 9.16 |
| AATAAACATATATACACACACAAAAAAAAAAACATA [CACACA_site424] | 10.2 |
| ATATCTTATGTTATCACACACACACGCACAAAACAG [CACACA_site6800] | 10.2 |
| TACACTTTTTTTTGTACACACTAAAAAGATTAACAA [CACACA_site6037] | 9.07 |
| TGGAAAAATAGGCACACACACATATATACATATATA [CACACA_site1297] | 10 |
| ATTCTAAATATCAGTGCACACATTTCTACGCAAAGT [CACACA_site474] | 9.36 |
| AGCAGTCGACAGGACAGTACACAGTAGCCAGGAAAT [XGTACX_site4929] | 9.32 |
| ATATATTTTTTCTTAACACACATATATAAAATAAAA [CACACA_site3500] | 9.24 |
| TTGGCATACAGACACACACACACACCCCCACATATA [CACACA_site590] | 10.1 |
| CAAAGAGAAATAAACACACACAAAATAAAGAAAAAA [CACACA_site2245] | 9.74 |
| CTTAAAGGGAAAAATACACACATATAAATATTATGT [CACACA_site2225] | 9.47 |
| CATAAATACAGATATACACACATATATATATATATA [CACACA_site4528] | 9.45 |
| TCATTTCACAGACACACACACACAAGATATTTCCTT [CACACA_site7774] | 10 |
| ATAAAAAAAGGACACACACACATATATATATATATA [CACACA_site5662] | 9.93 |
| AAAAGTTTTATTTAAATGAATTAATCTTTACTATAT [CACACA_negctrl_site282] | 9.07 |
| AAAGAAGGTAAACACACACACACACCGACAAAAAAA [CACACA_site9255] | 10.3 |
| TAATATATATATATATGTACATATATATTATGTATA [XGTACX_site4690] | 9.07 |
| AATAAAAAAAAAAAAAAAAAAAAAAAGACACTAAAA [CACACA_negctrl_site1075] | 9.33 |
| TATGATTTTTATATATGTACGTATGGTGTTTTACAA [XGTACX_site6100] | 9.21 |
| AGTGGACTTTTTTTTTTTTTTTTTTTTTTTTTATTA [CACACA_negctrl_site547] | 9.2 |
| AAGGATATAACATACACACACACACCGATATATATA [CACACA_site6136] | 10.2 |
| TATATATTATATAAATAAATAAATATATATATTTAT [TGCATGCA_negctrl_site270] | 8.94 |

| Sequence | gcPBM binding intensity (ln) |
| --- | --- |
| TTTTTATTATAAGGTCGTACAATTGTAATTATTGTA [XGTACX_site1413] | 9.23 |
| ACATCAAGAATTATTAAGAATACGGATAGATAAAAT [GTGCAC_negctrl_site261] | 9.4 |
| AGTATACTCGGACACACACACACATATATATATATA [CACACA_site5031] | 10.2 |
| TCCTACATATAAAAATGTACCCATTGTTTTTTTTTT [XGTACX_site7205] | 9.11 |
| AAAATAAAATAAAATACACACATACATACATACAAA [CACACA_site5366] | 9.95 |
| TATATTAAACCATGTAGTACCTTGAATAAATATTAT [XGTACX_site8254] | 9.23 |
| ATATCATTTTCCTGCACACATAAATTTATATAATAT [CACACA_site1048] | 9.76 |
| CATATACTCGGACACACACACACACCGACAAAAAAA [CACACA_site4433] | 10.1 |
| TAAATAAATTTATACACACACACACGGATATAAATA [CACACA_site6532] | 10.1 |
| AAAAAGAAAATATATACACACCAAAAAAAAAAAAAA [CACACA_site5698] | 9.46 |
| TATCTCATAGTATACACACACACACGCGCACATATA [CACACA_site6917] | 10.3 |
| ACTTGTAAGAAACACACACACACACCGATATATATA [CACACA_site4594] | 10.4 |
| AATGAACTCACGAGCACACACACACCGATATATATA [CACACA_site4710] | 10 |
| TTTAAATACAGACATACACACATACACCCACATATA [CACACA_site8078] | 9.81 |
| AGATACTTTCCTCAAACACACAAAACTATACAACAA [CACACA_site1474] | 9.45 |
| ACCTTTGATATATACACACACATAAAAAAAATATAT [CACACA_site6952] | 9.93 |
| GATATTAAAATATGTAGTACACATATTATATCATAT [XGTACX_site4167] | 9.18 |
| ATTCATTTTATTTTTTCACACACACCGATATATATA [CACACA_site9097] | 10 |
| TAAAAGGATACATATACACACATATATATATATATA [CACACA_site2791] | 9.32 |
| CATACACCCGGACACACACACACACCCATATATAAT [CACACA_site4494] | 10.3 |

Reference: the supplement of paper PMC11417369
